Compound activity from PubChem.
The list is not random: actives were taken first. Their share in the collection is about 2.7%.
gsp antag = antagonizes gsp, the McCune-Albright syndrome mutation. Potency, µM (series often up to 76.9 µM), actives largely listed as inhibitors. gsp-mutant cells, cAMP HTRF, 30 min. actives 0.4% (n = 340,000); calls by dose curve; cell line not stated here;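 further: intracellular cAMP measured with PDE inhibitor Ro 20-1724 present during compound exposure; nearly all actives have a fitted effect of over 65% in size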
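HTRF cAMP measurement after 30 min RT detection following 30 min, 37C compound treatment alongside […] (added as 300 uM solution) in G418-selected cells seeded at 2000/well and grown 16–24 h.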
RXFP1 ag = RXFP1 (human) receptor agonism; HEK293T-RXFP1 cAMP TR-FRET, 30 min; response scale: percent of porcine relaxin response, buffer zero; AID 2676; Potency, µM (series often up to 57.5 µM), actives largely listed as activators; actives 0.3% (n = 370,000); active means well fitted activation curve with a large enough effect; inconclusive means small, poorly fitted or top-dose-only effect; further: nearly all actives have a fitted effect of over 60% in size
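cAMP rise read by TR-FRET after 30 min, 37C compound exposure (up to 58 uM) in RXFP1-transfected HEK293 cells with Ro 20174 present. EC50 from Hill-equation fits, with 29 nM porcine relaxin as 100% and buffer as basal.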
ClpP mod = qHTS Assay for Activators of ClpP; ATP-dependent Clp protease proteolytic subunit (Bacillus subtilis (strain 168)), P80244; purified B. subtilis ClpP, FRET peptide cleavage, 20 min; Potency, µM (top dose mostly 57.5 µM); actives 1.9% (n = 340,000); AID 651965, 2013; active means well fitted falling curve with a large enough effect; inconclusive means small, poorly fitted or top-dose-only effect; inactive means no such curve, though single readings can be large or run the other way; further: the source files actives as falling curves though it sought activators and does not explain the sign; nearly all actives have a fitted effect of over 65% in size
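Buffer: 100 mM Tris/HCl pH8, 100 mM KCl, 0.05% low protease BSA, 2.5% glycerol, 0.01% Tween-20. ClpP 10 microg/mL final; 20 min RT; delta FRET normalized to ADEP and DMSO controls.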
RXFP1 antagonist = blocks the human relaxin receptor RXFP1; activity change, negative = inhibition, % at 57.5 µM; actives 0.59% (n = 350,000); HEK293-RXFP1, relaxin-stimulated cAMP HTRF, 30 min; active compounds read low; Q9HBX9;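 active means activity change of -60% or lower, but not beyond a set lower limit; inconclusive means change between -60% and -40%, or beyond the set limit; inactive means change above -40%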
Akt phos inh = Akt phosphorylation inhibition. actives 0.32% (n = 360,000). activity change, % for hits at 50 µM. Neuro2A IGF-stimulated pAkt S473 HTRF, 20 min; active compounds read low; in the data active means activity change below about -80%; inconclusive means mostly about -51% to -80%
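Neuro2A cells (4,500/well, DMEM with 0.5% FBS) were treated with compound at a single 50 µM final concentration, stimulated with 6 nM IGF for 20 min at 37 °C, and lysed. Phospho-Akt Ser473 was read by HTRF as 665/615 ratio ×10^4.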
gsp agonist = gsp mutant agonism; gsp mutant cells, cAMP HTRF, 30 min; actives 0.13% (n = 340,000); Potency, µM (highest dose often 76.9 µM), most hits filed as activators; AID 624287; active means well fitted activation curve with a large enough effect; inconclusive means small, poorly fitted or top-dose-only effect, or another doubt; inactive means no such curve, though single readings can be large or run the other way; cell line not stated here;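 further: phosphodiesterase inhibitor Ro 20-1724 added with compounds to block cAMP breakdown; nearly all actives have a fitted effect of over 60% in size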
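Cells in DMEM/10% FBS with G418 were pretreated with compounds in DMSO plus […] (300 uM stock) for 30 min at 37C. cAMP was measured by HTRF (cAMP-d2 plus anti-cAMP antibody-K) after 30 min at room temperature.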
Large screens that a line does not name were inactive.

CCOC(=O)c1[nH]c2ccc(F)cc2c1NC(=O)CCN1CCOCC1	none (no result: ClpP mod)
Cc1ccc(NC(=O)CN(C)C(=O)C(c2ccccc2)c2ccccc2)cc1	none
Cc1ccc(NC(=O)c2ccccc2NS(=O)(=O)c2ccc(F)cc2)cc1S(=O)(=O)N1CCCCC1	gsp antag inconclusive, ClpP mod 31.6µM
COc1ccc(-c2cc(=O)n(-c3ccc([N+](=O)[O-])cc3)[nH]2)cc1	ClpP mod 28.2µM
Cc1onc(-c2ccccc2)c1C(N)=O	none
CC(C)=NNC(=O)CN1C(=O)NC2NC(=O)NC21 (stereo not given)	ClpP mod 28.2µM
COc1ccc(-c2oc3ncn4nc(Cc5ccccc5)nc4c3c2-c2ccc(OC)cc2)cc1	gsp antag 10µM, ClpP mod inconclusive, Akt phos inh inconclusive
Cc1cccc(CCNC(=O)COc2cc(=O)n(C)c3ccccc23)c1	gsp antag 32µM (no result: ClpP mod)
COc1ccccc1CCC(=O)Oc1ccccc1C#N	none
CCN(CC)CCN(C)c1ccc(/C=C/c2ccnc3ccccc23)cc1	none (no result: gsp antag, RXFP1 ag, RXFP1 antagonist, Akt phos inh, gsp agonist)
Cc1ccc(-c2nnc(SCC(=O)Nc3sc(C)c(C)c3C#N)n2C)cc1	none
CC(C)(C)OC(=O)NCc1ccc(CNC(=O)c2nc[nH]c2C(=O)NCc2ccc(CNC(=O)OC(C)(C)C)cc2)cc1	none (no result: RXFP1 ag, RXFP1 antagonist, gsp agonist)
COc1ccc(-c2nnc(-c3cc(OC)c(OC)c(OC)c3)o2)cc1OC	ClpP mod inconclusive, gsp agonist inconclusive
CC(=O)c1cc2c(cc1NC(=O)C1CN(C(C)=O)c3ccccc3O1)OCO2 (stereo not given)	ClpP mod 20µM (no result: RXFP1 ag)
CCC(=O)Nc1cccc2c1C(=O)N(C)C2=O	ClpP mod 25.1µM
CCOc1ccc(-c2ccc3nnc(SCC(=O)NCC4CCCO4)n3n2)cc1 (stereo not given)	RXFP1 ag inconclusive, ClpP mod 32µM, gsp agonist inconclusive
Cc1cccc(OCCCC(=O)O)c1	none
COc1ccccc1CNC(=O)CCCn1c(=O)c2ccccc2n(Cc2ccc(F)cc2)c1=O	none (no result: gsp antag, RXFP1 antagonist, Akt phos inh, gsp agonist)
CCN(C(=O)CSc1nc2nc(C)cc(C)n2n1)C1CCS(=O)(=O)C1 (stereo not given)	ClpP mod 15.8µM
CC(=O)N(C)c1ccc(N=Cc2cc3c(cc2[N+](=O)[O-])OCO3)cc1	none (no result: RXFP1 ag, ClpP mod)
O=C(Nc1cccc(C(F)(F)F)c1)c1ccc2nc(-c3ccco3)c(-c3ccco3)nc2c1	RXFP1 antagonist -97
COc1ccc(CCC(C)=O)cc1	none (no result: gsp antag, RXFP1 ag, ClpP mod, Akt phos inh, gsp agonist)
CCN(CC)c1ccc(N2C(=O)/C(=C/c3cccs3)SC2=S)cc1	Akt phos inh -102.8%
CCOC(=O)C1=CCN(S(=O)(=O)c2ccc(Br)cc2)C1c1ccccc1 (stereo not given)	none (no result: gsp antag, RXFP1 ag, RXFP1 antagonist, gsp agonist)
COc1ccc(NC(=S)NCCc2ccccc2)c(OC)c1	none
CCOC(=O)c1[nH]c2ccc(OC)cc2c1NC(=O)CN1CCc2ccccc2C1	ClpP mod 16µM
c1ccc(-c2noc(-c3cccc4ccccc34)n2)cc1	ClpP mod 28µM
Cc1ccc(-n2nc(C(=O)N3CCCCC3C)c(=O)n(C)c2=O)cc1 (stereo not given)	none (no result: gsp antag, Akt phos inh, gsp agonist)
O=C(NC(=S)Nc1ccccc1)C1CCCCC1	gsp agonist inconclusive
Nc1sc2c(c1C(=O)NC1CCS(=O)(=O)C1)CCC2 (stereo not given)	Akt phos inh -129.9%
Cc1cc(NC(=O)C2CCCCC2)ccc1NC(=O)c1ccccc1Cl	ClpP mod 16µM
COc1ccccc1CNC(=O)Cn1c(-c2cccs2)cc2cc(F)ccc21	ClpP mod 31.6µM (no result: gsp antag, Akt phos inh, gsp agonist)
COc1cc(/C=N/NC(=O)c2ccncc2)cc2c1OCO2	none
Cc1ccc(CN(Cc2cc3cccc(C)c3[nH]c2=O)C(=S)NCCCN(C)C)cc1	ClpP mod 22.4µM
COc1cc(/C=N/NC(=O)CCN2CCN(C)CC2)cc2c1OCO2	ClpP mod 15.8µM
CCOC(=O)c1[nH]c2ccc(F)cc2c1NC(=O)CCN1CCSCC1	ClpP mod inconclusive
CCC(=O)OCc1cnc(C)c2oc(=O)c(C(=O)Nc3ccccc3C(F)(F)F)cc12	none (no result: gsp antag, Akt phos inh, gsp agonist)
CC(=O)N1CCCc2cc(S(=O)(=O)N3CCCC(C(=O)N4CCN(c5ccccc5)CC4)C3)ccc21 (stereo not given)	gsp antag 35.5µM
COc1cc(/C=C/C(=O)OCC(=O)N2CCc3ccccc32)cc(OC)c1OC	none (no result: gsp antag, RXFP1 ag)
COc1cc(C(=O)N2CCC2(C)C(=O)O)cc(OC)c1OC (stereo not given)	none (no result: gsp antag, RXFP1 ag, RXFP1 antagonist, gsp agonist)
COc1ccc(C2C(C(=O)Nc3cccc(C)n3)c3ccccc3C(=O)N2C)cc1 (stereo not given)	Akt phos inh -109.7%
CCOC(=O)c1[nH]c2ccc(OC)cc2c1NC(=O)CCN1CCSCC1	ClpP mod 13µM
Cc1ccc(-n2ncc3c(N(C)Cc4ccccc4)ncnc32)cc1	ClpP mod 32µM (no result: gsp antag, Akt phos inh, gsp agonist)
CCN(CC)c1ccc(/C=N/NC(=O)c2ccco2)c(O)c1	none
Oc1ccc(N=Nc2nc(-c3ccccc3)c(-c3ccccc3)[nH]2)cc1	gsp antag 28µM
Cc1ccc(SCc2c(C(=O)N/N=C/c3ccoc3)nnn2-c2nonc2N)cc1	gsp antag 32µM
COc1ccc(NC(=O)C2CCCN(c3nnc(C)c4c(C)n(-c5ccccc5)nc34)C2)cc1Cl (stereo not given)	none (no result: gsp antag, Akt phos inh, gsp agonist)
CCOC(=O)C1=C(C)N(C)C(C)=C(C(=O)OCC)C1c1ccc(Cl)cc1	RXFP1 antagonist -60.6 (no result: ClpP mod)
O=c1c2c(nc3cc(-c4ccccc4)[nH]n13)CCS2	ClpP mod 10µM (no result: RXFP1 antagonist)
CNc1cc(-c2cnn(CC(C)C)c2)ncn1	ClpP mod inconclusive (no result: gsp antag, RXFP1 ag, RXFP1 antagonist, gsp agonist)
O=c1cc(/C=C/c2ccccc2)oc2c1ccc1ccccc12	ClpP mod 28µM
O=C(Nc1cccc(S(=O)(=O)N2CCCCC2)c1)c1ccccc1NS(=O)(=O)c1ccc(F)cc1	gsp antag inconclusive, ClpP mod 31.6µM, gsp agonist inconclusive
CC(NC(=O)COc1cccc(Br)c1)C(=O)O (stereo not given)	ClpP mod 28.2µM, gsp agonist inconclusive
O=C(CCl)c1ccc2c(c1)CCCC2	none (no result: gsp antag, RXFP1 ag, RXFP1 antagonist, Akt phos inh, gsp agonist)
Cc1cccc(C)c1Nc1c(-c2ccccc2F)nc2cccc(C)n12	ClpP mod 32µM, RXFP1 antagonist -100 (no result: gsp antag, Akt phos inh, gsp agonist)
CC(C)NC(=O)c1ccccc1N(Cc1ccccc1)S(C)(=O)=O	none
